This passage reports growth results from PubChem BioAssay (NCI).

The structures appear in SMILES notation. The panel holds about 83,000 compounds, 20% with a hit somewhere; the sample as a whole holds those more often.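 Interpretation: 100, growth as untreated; towards 0, rising growth inhibition; 0, no net growth; 0 to -100, cell death. Compounds scoring below 10 were considered active.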 A number with no mark means an inactive call. Activity calls are given as the source filed them.

Test systems include SNB-19 CNS; PC-3 prostate; SK-MEL-5 melanoma; UACC-62 melanoma; SK-MEL-28 melanoma; SK-MEL-2 melanoma; EKVX NSCLC; SN12C renal; UO-31 renal; TK-10 renal; CAKI-1 renal; A498 renal; CCRF-CEM leukemia; MOLT-4 leukemia; U251 CNS; LOX IMVI melanoma; ACHN renal; HT29 colon.
Holding throughout (assay): NCI-60 one-dose screen, 48 h (100 = growth as untreated, 0 = no growth, -100 = all killed)
What all share (settings): 10 µM unless noted

In the case of `c1ccc(-c2nnc(-c3ccccn3)s2)nc1`, the growth was 97.9% in the test with SNB-19 CNS; 93.8% with PC-3 prostate; 97.2% in the test with SK-MEL-5 melanoma; 95.7% in the test with UACC-62 melanoma; 127% in the test with SK-MEL-28 melanoma; 104% in the test with SK-MEL-2 melanoma. Besides, the growth was 79.6% in the test on EKVX NSCLC; 114% in the test on SN12C renal; 76.3% with UO-31 renal; 123% with TK-10 renal; 50.1% in the test on CAKI-1 renal; 117% in the test on A498 renal. For the same molecule, the growth with CCRF-CEM leukemia was 80.8%; with MOLT-4 leukemia it was 109%.

`O=C(O)Cc1cccc(=O)c(O)c1C(=O)O`: the growth is 105% with SNB-19 CNS; 109% in the test on U251 CNS; 95.7% in the test on PC-3 prostate; 108% with SK-MEL-5 melanoma; 100% in the test with UACC-62 melanoma; 101% in the test on LOX IMVI melanoma. In addition, the growth was 110% in the test with SK-MEL-28 melanoma; 97.5% in the test on SK-MEL-2 melanoma; 110% in the test with EKVX NSCLC; 101% in the test with SN12C renal; 84.2% in the test on UO-31 renal; 108% in the test with TK-10 renal. Further, the growth in the test with ACHN renal was 101%; with A498 renal it was 114%; in the test on CCRF-CEM leukemia it was 98.3%; in the test with MOLT-4 leukemia it was 106%.

For the molecule `O=c1ccn(C2CC(O)C(O)C(CO)O2)c(=O)[nH]1` (stereo not given), the growth with HT29 colon was 113%; with SNB-19 CNS, 110%; with U251 CNS, 125%; in the test with PC-3 prostate it was 89.5%; with SK-MEL-5 melanoma, 137%; in the test with UACC-62 melanoma it was 105%. The growth is 109% in the test on LOX IMVI melanoma; 109% in the test with SK-MEL-28 melanoma; 145% in the test with SK-MEL-2 melanoma; 110% in the test with EKVX NSCLC; 92.5% with SN12C renal; 85% in the test with UO-31 renal. Moreover, the growth in the test with TK-10 renal was 121%; in the test on ACHN renal, 116%; with CAKI-1 renal, 97%; in the test on A498 renal it was 118%; with CCRF-CEM leukemia, 7.45% (active); in the test on MOLT-4 leukemia it was 102%.

In the case of `O=C(Nc1cccc(-n2cc(-c3ccncc3)c(-c3ccc(Cl)c(O)c3)n2)c1)c1ccc(N2CCOCC2)c(C(F)(F)F)c1`, the growth is 98% in the test on HT29 colon; 65.7% in the test on SNB-19 CNS; 11.8% in the test on U251 CNS; 27.2% in the test with PC-3 prostate; 50.8% in the test on SK-MEL-5 melanoma; 49.2% in the test with UACC-62 melanoma. In addition, the growth was 9.98% (active) in the test with LOX IMVI melanoma; 17.6% in the test with SK-MEL-2 melanoma; 73.9% in the test on SN12C renal; 36.9% with UO-31 renal; 119% in the test with TK-10 renal; 36.6% in the test on ACHN renal. For the same molecule, the growth is 81.2% in the test with CAKI-1 renal, 101% in the test on A498 renal, 27.9% with CCRF-CEM leukemia and 29.1% in the test on MOLT-4 leukemia.

Consider `COc1ccc(-c2nc(/C=N/Nc3cc(C)nc4ccc(Cl)cc34)c(C)o2)cc1`, for which the growth in the test with HT29 colon was -96.1% (active); in the test on SNB-19 CNS, -90.4% (active); with U251 CNS, -95.9% (active); with PC-3 prostate it was -73.1% (active); in the test on SK-MEL-5 melanoma, 57%; in the test on UACC-62 melanoma, 14.5%. Also, the growth was -97% (active) in the test on LOX IMVI melanoma; -41.3% (active) in the test with SK-MEL-28 melanoma; 101% in the test on SK-MEL-2 melanoma; -19.4% (active) in the test on EKVX NSCLC; -92.9% (active) with SN12C renal; -98.4% (active) with UO-31 renal. In addition, the growth with TK-10 renal was -36.1% (active); in the test with ACHN renal, -100% (active); with CAKI-1 renal it was -85.6% (active); in the test on A498 renal, 73%; in the test on CCRF-CEM leukemia it was -54.3% (active); with MOLT-4 leukemia, -46.7% (active).

Take `NC(=N\N=C/c1ccc(O)cc1)/C(N)=N\N=C/c1ccc(O)cc1`: the growth was 105% in the test with HT29 colon; 92.7% with SNB-19 CNS; 72.3% with U251 CNS; 33.1% with PC-3 prostate; 28.7% with SK-MEL-5 melanoma; 30.3% in the test on UACC-62 melanoma. For the same molecule, the growth in the test on LOX IMVI melanoma was 28.7%; in the test on SK-MEL-2 melanoma, 59%; in the test with EKVX NSCLC, 65.5%; in the test with SN12C renal, 74.2%; in the test with UO-31 renal it was 28.5%; with TK-10 renal it was 83.4%. The growth is 41.5% with CAKI-1 renal, 84.5% in the test with A498 renal and -8.61% (active) in the test on MOLT-4 leukemia.

On to `CCCCCCCCCCCCNC(=O)[C@H]1CSC(c2cc3ccccc3s2)N1` (stereo not given in full), for which the growth is 51.2% with SNB-19 CNS; -78.9% (active) in the test on U251 CNS; -17.4% (active) in the test on PC-3 prostate; 57.9% with SK-MEL-5 melanoma; -76.2% (active) in the test on UACC-62 melanoma; -85.7% (active) with LOX IMVI melanoma. The growth was -89% (active) in the test with SK-MEL-28 melanoma; -45.7% (active) with SK-MEL-2 melanoma; -59.6% (active) with EKVX NSCLC; -16.1% (active) with SN12C renal; -82.6% (active) with UO-31 renal; -78.7% (active) in the test on TK-10 renal. The growth in the test on ACHN renal was 17.5%; with CAKI-1 renal it was 74.7%; with A498 renal, 98.9%; in the test with CCRF-CEM leukemia, -45.5% (active).

On to `CCOC(=O)c1ccc2c(c1)nc(-c1ccc(OCc3ccccc3)c(OC)c1)n2-c1cc(C(C)(C)C)[nH]n1`, for which the growth with HT29 colon was 71.7%; with SNB-19 CNS, 105%; in the test on U251 CNS, 91.9%; in the test on PC-3 prostate it was 55.5%; with SK-MEL-5 melanoma, 65.3%; in the test with UACC-62 melanoma, 84.3%. Also, the growth in the test with SK-MEL-28 melanoma is 107%; in the test with SK-MEL-2 melanoma, 92.9%; in the test with SN12C renal it was 85.8%; in the test on UO-31 renal it was 67.5%; with TK-10 renal it was 90.5%; in the test with ACHN renal, 72.1%. Further, the results for the growth in the test with CAKI-1 renal, in the test with A498 renal and in the test with MOLT-4 leukemia were 76.5%, 72.3% and 43.4%, respectively.

With `CC(C)(C)n1cc(-c2ccnc(NCCCNS(=O)(=O)c3ccc(C(F)(F)F)cc3)c2)c(-c2cccc(O)c2)n1`, the growth in the test on HT29 colon is 2.27% (active); in the test on SNB-19 CNS, 6.04% (active); with U251 CNS it was 12.9%; in the test with PC-3 prostate, 13.2%; in the test with SK-MEL-5 melanoma it was 16.7%; in the test on UACC-62 melanoma, 48.7%. For the same molecule, the growth in the test with LOX IMVI melanoma was -81.8% (active); in the test on SK-MEL-28 melanoma it was -48.3% (active); in the test with SK-MEL-2 melanoma, 0.948% (active); with EKVX NSCLC it was 36.3%; with SN12C renal it was 40.3%; in the test on UO-31 renal it was 40.7%. In addition, the growth with TK-10 renal was 92.2%; in the test on ACHN renal, 25.3%; with A498 renal it was 60.1%; with CCRF-CEM leukemia, 21.4%; with MOLT-4 leukemia, 2.23% (active).
